Laboratory results from PubChem BioAssay AID1345085 (National Center for Advancing Translational Sciences (NCATS), 2018).
Records with an inconclusive call do not appear. Unmarked numbers belong to inactive results. Active and inactive are the calls of the source. The call rests on the fitted dose curve; in most records, active means well fitted cell-killing curve with a large enough effect; inconclusive means small, poorly fitted or top-dose-only effect, or effect the other way; inactive means no such curve, though single readings can be large or run the other way.

test system: C33A; assay: Confirmatory qHTS for gynecologic anti-cancer compounds from libraries of approved drugs and bioactive compounds; settings: gynecologic cancer cell panel viability, ATPlite luminescence, 48 h; series mostly up to 57.6 µM; activity change, negative = viability loss: at the top concentration; further: nearly all actives have a fitted effect of over 55% in size
Source text: National Center for Advancing Translational Sciences [NCATS] Assay Overview: Chemotherapeutic drug responses vary from cancer to cancer and from patient to patient. These variations could be caused by a number of factors including patient genomic background, tumor mutations, tumor heterogeneity, and aspects of drug treatment. Chemotherapeutic drug resistance is also a common issue and can lead to ineffective treatment and patient death. Here we have profiled the cell killing effects of thousands of compounds to characterize the responses in three gynecological cancers, identify cancer-selective compounds, and understand the diversity of responses to these compounds from pan-cancer suppressors to single cell line selective compounds. In this assay, we screened a 7,914 compound drug library that included approved drug and bioactive compounds in six ovarian, three cervical, and two placental cancer cell lines using the ATPlite assay for cell viability. ATPlite is a luminescence based assay reliant on the conversion of a luciferase substrate to light in the presence of ATP. As a cytotoxic compound will suppress growth and decrease the number of cells, the concentration of ATP will decrease, and less light signal will be detected in the well. Hits were selected from the primary screen for follow-up confirmation. For the confirmation screens, the ovarian cancer cell lines included CAOV-3, SK-OV-3, SW 626, ES-2, PA-1, and TOV-21G. The cervical cancer cell lines included HeLa, Ca Ski, and C-33 A. The placental cancer cell lines included JEG-3 and JAR. HEK 293T cells were used as the control cell line to determine the selectivity index. The ATPlite assay was used to determine the IC50 values.
Assay Protocol Summary: 1,000 cells in 4 uL of media were dispensed into white, solid bottom 1536-well plates using a Multidrop Combi (Thermo Scientific). The Assay plates were incubated for 16 hours at 37 C with 5% CO2 in assay plates, followed by the addition of 23 nL of DMSO or drug dissolved in DMSO. . Each compound was assayed in 11 concentrations (1:3 dilution) from 57.5 uM to 0.977 nM, using the automated Wako 1536 Pin Tool workstation and incubated at 37 C with 5% CO2 48 hours. 4 uL of ATPlite, the ATP monitoring reagent, was then added to the each well of the assay plates using the Multidrop Combi reagent dispenser followed by incubation for 15 minutes at room temperature. The resulting luminescence was measured using the ViewLux plate reader.
On the % scale 0 is the no-effect control and ±100 the full control effect; potency means the concentration at half of the fitted maximal effect.

Compound	Potency	activity change, negative = viability loss
COc1cc(N2CCC(N3CCN(C)CC3)CC2)ccc1Nc1ncc(Cl)c(Nc2ccccc2S(=O)(=O)C(C)C)n1	27.3 µM (active)	
C=CC(=O)Nc1cc2c(Nc3ccc(F)c(Cl)c3)ncnc2cc1OCCCN1CCOCC1	24.3 µM (active)	
CC(=O)c1cnc2ccc(-c3cc(Cl)c(O)c(Cl)c3)nc2c1NC1CCC(CN(C)C)CC1 (stereo not given)	1.4 µM (active)	
Cc1ccccc1C(OCCN(C)C)c1ccccc1 (stereo not given)		0.202%
O=C(NOCC1CC1)c1ccc(F)c(F)c1Nc1ccc(I)cc1Cl		-18.5%
Cc1[nH]c2ccccc2c1CCNCc1ccc(/C=C/C(=O)NO)cc1	0.243 µM (active)	
COc1c(C)c2c(c(O)c1C/C=C(\C)CCC(=O)O)C(=O)OC2		-23.6%
NC1(c2ccc(-c3nc4ccn5c(=O)[nH]nc5c4cc3-c3ccccc3)cc2)CCC1		11%
CCCC(Nc1nc(-c2ccc(NC(=O)NCC)c(OC)c2)ncc1C)c1cccnc1 (stereo not given)	0.153 µM (active)	
CCc1nc(C(N)=O)c(Nc2ccc(N3CCC(N4CCN(C)CC4)CC3)c(OC)c2)nc1NC1CCOCC1		-16.8% [at 45.6 µM]
Cc1cc(Nc2cc(N3CCN(C)CC3)nc(Sc3ccc(NC(=O)C4CC4)cc3)n2)n[nH]1		-16.6%
O=C(NCC(O)CO)c1ccncc1Nc1ccc(I)cc1F (stereo not given)		-24%
O=c1cc(CN2CCOCC2)occ1OCCCCCSc1ccnc2cc(C(F)(F)F)ccc12		-17.5%
CN1CCN(c2cccc(Nc3nc4c(-c5ccc(S(C)(=O)=O)cc5)cccn4n3)c2)CC1		-10.2%
Cc1c(C)n(Cc2ccc(-c3ccccc3C(=O)O)cc2)c2ccc(C(=O)N[C@@H](C)c3ccc([N+](=O)[O-])cc3)cc12		10.7%
Cc1cc(Nc2nc(N[C@@H](C)c3ccc(F)cc3)c(C#N)cc2F)n[nH]1		-15%
CC(=O)NCC(=O)N1C2CCC1c1cc(Nc3ncc(C(F)(F)F)c(NC4CCC4)n3)ccc12 (stereo not given)		-7.17%
CN(NC(=O)CC(=O)NN(C)C(=S)c1ccccc1)C(=S)c1ccccc1	0.0273 µM (active)	
CCCCN(CCCC)C(=O)CN1C[C@H](c2ccc3c(c2)OCO3)[C@@H](C(=O)O)[C@@H]1c1ccc(OC)cc1		-1.91%
CC[C@@]1(O)C(=O)OCc2c1cc1n(c2=O)Cc2cc3cc(O)ccc3nc2-1	0.306 µM (active)	

Compound	Potency	activity change, negative = viability loss
Cc1cnc(CNC(=O)c2c(=O)c3ccc(N4CCCN(C)CC4)nc3n3c2sc2ccccc23)cn1		-18.8% [at 10.7 µM]
COc1cc2c(Nc3ccc(NC(=O)c4ccccc4)cc3)ncnc2cc1OCCCN1CCOCC1	27.3 µM (active)	
CC(C)Nc1cc(-c2c[nH]c(C(=O)N[C@H](CO)c3cccc(Cl)c3)c2)c(Cl)cn1		-12.1%
O=C(/C=C/c1cccc(S(=O)(=O)Nc2ccccc2)c1)NO	2.98 µM (active)	
COc1cc2c(NC3CCN(C(C)C)CC3)nc(C3CCCCC3)nc2cc1OCCCN1CCCC1	15.3 µM (active)	
CCOc1cc2ncc(C#N)c(Nc3ccc(F)c(Cl)c3)c2cc1NC(=O)/C=C/CN(C)C	8.63 µM (active)	
CC(Oc1ccc2[nH]nc(/C=C/c3cnn(CCO)c3)c2c1)c1c(Cl)cncc1Cl (stereo not given)		11.8%
O=C1N(c2ccccc2)c2ccccc2C1(Cc1ccncc1)Cc1ccncc1		6.9%
COc1cc(Nc2ncc3c(n2)-c2ccc(Cl)cc2C(c2c(F)cccc2OC)=NC3)ccc1C(=O)O		-3.21%
CC[C@H](Nc1ncnc2nc[nH]c12)c1nc2cccc(F)c2c(=O)n1-c1ccccc1		-0.528% [at 10.7 µM]
NS(=O)(=O)OC[C@@H]1C[C@@H](n2ccc3c(N[C@H]4CCc5ccccc54)ncnc32)C[C@@H]1O	4.85 µM (active)	
O=C(NOC[C@H](O)CO)c1ccc(F)c(F)c1Nc1ccc(I)cc1F		-1.8%
CCN(CC)CCOc1ccc(/C(=C(\Cl)c2ccccc2)c2ccccc2)cc1	79.4 µM (active)	
CC1(C)[C@@H](O)CC[C@]2(C)[C@H]3C(=O)C=C4[C@@H]5C[C@@](C)(C(=O)O)CC[C@]5(C)CC[C@@]4(C)[C@]3(C)CC[C@@H]12		8.69%
COc1ccc(CCC(=O)c2c(O)cc(O[C@@H]3O[C@H](CO)[C@@H](O)[C@H](O)[C@H]3O[C@@H]3O[C@@H](C)[C@H](O)[C@@H](O)[C@H]3O)cc2O)cc1O		11.6%
Cn1c(=O)c(-c2c(Cl)cccc2Cl)cc2cnc(Nc3cccc(C(=O)O)c3)nc21	5.44 µM (active)	
CCCS(=O)c1ccc2nc(NC(=O)OC)[nH]c2c1 (stereo not given)		-5.48%
COc1cc(-c2nn(C3CCC(N4CCN(C(C)=O)CC4)CC3)c3ncnc(N)c23)ccc1NC(=O)c1cc2ccccc2n1C (stereo not given)		-12.7%
COc1cc(F)c(F)c(Nc2ccc(I)cc2F)c1NS(=O)(=O)C1(CC(O)CO)CC1 (stereo not given)		1.44%
CC1=C(CO)C(=O)O[C@@H]([C@@H](C)[C@H]2CC[C@H]3[C@@H]4C[C@H]5O[C@]56[C@@H](O)C=CC(=O)[C@]6(C)[C@H]4CC[C@]23C)C1	2.11 µM (active)	
